In all, about 44,000 sequences went through this assay and about 5,100 (12%) were called active. The sample holds actives, similar sequences and a random draw of the others, so the mix is not that of the screen. No stated cut-off is given here; in the data, active = GI50 up to about 1.1 µM and inactive = higher. Entries with a potency or affinity are not part of this list.

In the assay the test system is MCF7.
What is called GI50 is the concentration that inhibits growth by half. A lower GI50 goes with greater sensitivity of the cells. With “[Bis(aminomethyl)dimethylsilane]tetrachloroplatinum(IV), CHEMBL2146190”, the GI50 is 2970 nM.

The substance SENNOSIDES, CHEMBL2108559 gave a GI50 of 183 nM.

The substance “[Bis(aminomethyl)tetramethylenesilane]tetrachloropaltinum(IV), CHEMBL2146189” displayed a GI50 of 1640 nM.

In the case of “[Bis(aminomethyl)pentamethylenesilane]tetrachloropaltinum(IV), CHEMBL2146204”, the 50% growth inhibitory concentration (GI50) came to 290 nM.

On to “[Bis(aminomethyl)pentamethylenesilane]dichloropaltinum(II), CHEMBL2146202”, for which the GI50 is 249 nM.

In turn, “[Bis(aminomethyl)tetramethylenesilane]dichloropaltinum(II), CHEMBL2146205” registered a GI50 of 2220 nM.

Regarding CISPLATIN, CHEMBL11359, halving of growth (GI50) required 3010 nM.

Values taken from ChEMBL document CHEMBL1201862, “PubChem BioAssay data set” (2004).
